Data taken from ChEMBL document CHEMBL3988442, “University of Dundee, Small-Polar-MMV Screening Library” (2021).
About 13,000 (27%) of roughly 48,000 compounds showed an effect of 50% or more. The list shows a part of the results.

test system: Wolbachia pipientis; test: Anti-Wolbachia Cell-Based Screen; assay type: functional; set-up: scale not given: in the data most compounds retested in dose-response had high values; conditions: 5 µM

SMILES | Percent Effect [%]
COc1ccc(CNC(=O)N(Cc2ccc(F)cc2F)C2CC2)cn1 | 13.46
Cc1nc(CCNC(=O)C2CC(=O)N(C(C)(C)C)C2)sc1Cl (configuration not stated) | -46.08
C[C@H](c1ccc(F)cc1)n1c(C2CCC2)n[nH]c1=O | 13.77
Cc1nc(Nc2nccs2)cc(C2CCCN2C2CCOCC2)n1 (configuration not stated) | -3.7
Cc1nccnc1N1C[C@H]2CN(C3CCOCC3)C[C@@]2(C(=O)O)C1 | -7.502
CCN(CC)C1CCN(C(=O)c2cc3cc(C)cc(C)c3nc2C)CC1.Cl | 152.2
Cc1nc(CN2CCN(C(=O)CC(C)(C)c3ccccc3)CC2)no1 | 6.376
O=C(CCOc1ccccc1F)N1CCCCC1Cn1cccn1 (configuration not stated) | 114.4
COCc1cncc2c1CCN(C(=O)c1ccoc1C)C2 | -16.93
Cc1ccc(-c2nnc(CN3CCNC(=O)C3)o2)cc1 | -29.77
CC(C)CCN1CCNC(=O)C1CC(=O)N1CCc2sccc2C1 (configuration not stated) | -6.453
CC(=O)N1CCCC1C(=O)NCCOc1ccc(C(C)C)cc1 (configuration not stated) | 97.98
CC(=O)Nn1ccc2c(nnc3c(-c4ccc(F)cc4)cnn32)c1=O | 91.05
CCc1cc(CNC(=O)NCc2ccc(N3CCCCC3)cc2)on1 | -23.7
C1CCC(OCCN2CCN(CCOC3CCCCC3)CC2)CC1 | 16.33
CS(=O)(=O)N1CCC(Oc2cnccn2)CC1 | -17.13
CC1CCCN(c2nccn3c(=O)[nH]nc23)C1 (configuration not stated) | 119.4
CCC(C(=O)NCCc1nc(C)cc(C(F)(F)F)n1)n1cccn1 (configuration not stated) | 110
Cc1ccc(-n2nnc(C(=O)NCC(F)(F)F)c2C2CC2)cc1 | 125.2

SMILES | Percent Effect [%]
CCOc1ccc(NC(=O)c2scnc2CC)cc1CO | -2.962
CO[C@H]1[C@@H]2CC[C@H]1CN(c1nc(C)nc3sccc13)C2 | 2.93
CS(=O)(=O)NCC1CCCN(C(=O)Nc2cccc3ccccc23)C1 (configuration not stated) | 98.14
CCN1CCO[C@@H]2CN(C(=O)c3cocn3)C[C@@H]2C1.O=C(O)C(F)(F)F | -9.016
CNC(=O)C(C)(C)NC(=O)c1cc(OCC2CCC2)cc(C(=O)OC)c1 | -3.572
COCCN(Cc1nccs1)C(=O)c1c(C)cc(C)[nH]c1=O | -6.144
CN(C)CCCN1CC2(CCN(C3CCCOC3)CC2)OC1=O (configuration not stated) | -5.756
Cn1ccc(C(=O)N2CCC(Cc3cccc4ncccc34)C2)n1 (configuration not stated) | 142.2
Cc1noc(-c2ccc(N3CCCC(C(N)=O)C3)nc2)n1 (configuration not stated) | -1.352
CCCc1cc(C(=O)N2CCC3(CCCNC3=O)C2)cs1 (configuration not stated) | 9.333
COC(=O)N1CCCCC1C(=O)N(C)Cc1cc(-c2cccnc2)no1 (configuration not stated) | -13.17
COCC1CN(Cc2cccnc2OC)Cc2cnn(C)c21 (configuration not stated) | -15.02
CCOc1ccnc(N2CCN(C(=O)C(C)(C)C#N)CC2)n1 | 0.4658
CCOC(=O)CCCc1ccc2c(c1)CC(=O)N2 | 6.435
CCS(=O)(=O)N1CCc2ncnc(OC)c2CC1 | 0.7096
CS(=O)(=O)c1cccc(C(=O)NCC2(c3ccccc3)CC2)c1 | -5.384
CN(C)C(=O)N1CC2(CCN(S(C)(=O)=O)CC2)c2ccccc21 | 1.836
COc1ncccc1NC(=O)N1CCC(C(=O)NC(C)C)CC1 | 0.676
O=C(CCCn1cncn1)NC1(c2ccccc2)CCC1 | -7.229

SMILES | Percent Effect [%]
Cc1cccc(CN2CCC(c3nccn3CC(N)=O)CC2)n1 | -14.31
COc1ccc2c(c1)CCCN2C(=O)CN1CCOC(C)C1 (configuration not stated) | -7.941
Cc1ccc(-n2nnc(C(=O)Nc3cc(C)nn3C)c2C2CC2)cc1 | -15.14
COc1ccccc1CN1C[C@@H](F)[C@@H](OCc2nc3ccccc3[nH]2)C1 | 0.7932
Cc1cc(C2CCCN(CCNS(=O)(=O)c3ccccc3)C2)n[nH]1 (configuration not stated) | 94.49
COCC(=O)NS(=O)(=O)c1ccc(F)c(F)c1 | -13.69
CNC(=O)NC(=O)COc1c(C(C)=O)ccc(Cl)c1Cl | 18.02
CCNC(=O)N1CCC(NC(=O)NCCc2ccc(C)cc2C)C1 (configuration not stated) | 5.947
COCCN(Cc1ccc(C)cc1)Cc1nccn1C | 5.615
CN(Cc1cccc(F)c1)C(=O)CS(=O)(=O)Cc1c(Cl)cccc1Cl | -4.804
Cc1ccn(CC(=O)NCCCOc2ccccc2F)c(=O)c1 | 116.2
Cc1cc2c(o1)CC(C)(C)CC2NC(=O)CNC(=O)C1CC1 (configuration not stated) | 15.35
Cc1cccc(N2CCC3(CCCN3Cc3cnn(C)c3C)CC2)n1 | 9.163
COc1ccc2c(c1)nc1n2[C@@H](CN(C2CCC2)C2CCC2)COC1 | -7.437
Cc1ccc2nc3n(c2c1)[C@@H](CNCc1nccs1)COC3 | -1.407
COc1cc(F)c(S(=O)(=O)N2c3ncccc3NC(=O)C2C)cc1OC (configuration not stated) | -16.51
CC1N(c2cnn(C)c2)C(=O)COC12CCN(c1ncccn1)CC2.O=C(O)C(F)(F)F (configuration not stated) | 116.4
Cc1cccc(CN2C(=O)CC[C@@H]3[C@H]2CCN3C(=O)c2ccsc2)n1.O=C(O)C(F)(F)F | -10.27
COCc1nc2cc(NCc3ncc[nH]3)ccc2o1 | 3.493
